# Data taken from the supplement of paper PMC8728848.
# This is one part of a sample in which the strongest signals are shown more often than they occur.
# B1: CBM32-4 (Clostridium perfringens), P26831 (protein)
# chain: MGSSHHHHHHSSGLVPRGSHMASVYEPSLVDAYVGDDGAKKAVDGDLKTRVKFLGAPSTGDTIVYDLGQEILVDNLKYVVLDTEVDHVRDGKIQLSLDGETWTDAINIGDGVENGVDDMFSTPLKNGYKHGNQSGGIVPIDSAYVEGDNLNQKARYVRILFTAPYRHRWTVINELMINNGEYIPTVNDPT
# Tests used:
# Assay in all cases: glycan array binding signal (z-score within array); higher = stronger binding
# Conditions in all cases: glycan notation: IUPAC condensed, linker removed
# [1] = target: Fuc(a1-2)Gal(b1-4)GlcNAc6S
# Procedure, shortened: (§1)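 Arrays were curated from the Consortium for Functional Glycomics database, 3228 in total, and kept only where the protein sequence was available. Binding is expressed as a within-array Z-score. This score was averaged across arrays of the same protein sequence at different concentrations or buffers and across linkers, and negative values can be read as non-binding.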
# [2] = target: Fuc(a1-2)Gal(b1-4)[Fuc(a1-3)]GlcNAc(b1-3)Gal(b1-4)[Fuc(a1-3)]GlcNAc(b1-3)Gal(b1-4)[Fuc(a1-3)]GlcNAc
# Procedure, shortened: as §1
# [3] = target: Fuc(a1-2)Gal6S(b1-4)Glc6S
# Procedure, shortened: as §1
# Fuc(a1-2)[Gal(a1-3)]Gal = target: Fuc(a1-2)[Gal(a1-3)]Gal
# Procedure, shortened: as §1
# [4] = target: Fuc(a1-2)[GalNAc(a1-3)]Gal(b1-4)GlcNAc
# Procedure, shortened: as §1
# Gal3S(b1-4)GlcNAc = target: Gal3S(b1-4)GlcNAc
# Procedure, shortened: as §1
# Gal3S4S(b1-4)GlcNAc = target: Gal3S4S(b1-4)GlcNAc
# Procedure, shortened: as §1
# Gal3S6S(b1-4)GlcNAc6S = target: Gal3S6S(b1-4)GlcNAc6S
# Procedure, shortened: as §1
# Gal6S(b1-4)Glc6S = target: Gal6S(b1-4)Glc6S
# Procedure, shortened: as §1
# Gal6S(b1-4)GlcNAc6S = target: Gal6S(b1-4)GlcNAc6S
# Procedure, shortened: as §1
# [5] = target: GlcNAc(b1-2)Gal(b1-3)GalNAc
# Procedure, shortened: as §1
# Man(a1-2)Man(a1-3)Man = target: Man(a1-2)Man(a1-3)Man
# Procedure, shortened: as §1
# [6] = target: Man(a1-2)Man(a1-3)[Man(a1-2)Man(a1-6)]Man(a1-6)[Man(a1-2)Man(a1-2)Man(a1-3)]Man
# Procedure, shortened: as §1
# Neu5Ac(a2-3)Gal(b1-4)Glc = target: Neu5Ac(a2-3)Gal(b1-4)Glc
# Procedure, shortened: as §1
# [7] = target: Neu5Ac(a2-6)Gal(b1-4)GlcNAc(b1-2)Man(a1-6)[Gal(b1-4)GlcNAc(b1-2)Man(a1-3)]Man(b1-4)GlcNAc(b1-4)GlcNAc
# Procedure, shortened: as §1
# Neu5Ac(a2-6)GalNAc = target: Neu5Ac(a2-6)GalNAc
# Procedure, shortened: as §1
binder,measurement,setting,value
B1,glycan array binding signal (z-score),[1],-0.104
same,glycan array binding signal (z-score),[2],-0.29
same,glycan array binding signal (z-score),[3],4.3
same,glycan array binding signal (z-score),Fuc(a1-2)[Gal(a1-3)]Gal,-0.4
same,glycan array binding signal (z-score),[4],-0.266
same,glycan array binding signal (z-score),Gal3S(b1-4)GlcNAc,-0.195
same,glycan array binding signal (z-score),Gal3S4S(b1-4)GlcNAc,3.87
same,glycan array binding signal (z-score),Gal3S6S(b1-4)GlcNAc6S,5.67
same,glycan array binding signal (z-score),Gal6S(b1-4)Glc6S,4.96
same,glycan array binding signal (z-score),Gal6S(b1-4)GlcNAc6S,4.9
same,glycan array binding signal (z-score),[5],-0.264
same,glycan array binding signal (z-score),Man(a1-2)Man(a1-3)Man,-0.021
same,glycan array binding signal (z-score),[6],-0.564
same,glycan array binding signal (z-score),Neu5Ac(a2-3)Gal(b1-4)Glc,-0.183
same,glycan array binding signal (z-score),[7],-0.336
same,glycan array binding signal (z-score),Neu5Ac(a2-6)GalNAc,-0.363
